# In the library only some 7.3% were active in any assay of this set; here they are far more common.
# HCV inhibitor – qHTS Assay for Inhibitors of Hepatitis C Virus (HCV) | Potency, µM (top dose mostly 41.8 µM), for inactives: at the top dose activity change, negative = inhibition, usual class: inhibitors | Huh7.5.1 HCVcc-Cre infection, luciferase reporter, 44 h | 3.4% of 340,000 active; also: potency is read from the fitted curve at half-maximal effect
#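 Antiviral activity was scored by luciferase reporter output from cells infected with HCVcc-Cre (~0.5 moi) in presence of compound, 44 h infection period, cells seeded 1,000/well 4 h prior.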
# AmpC detergent – qHTS Inhibitors of AmpC Beta-Lactamase (assay with detergent). P00811. AmpC hydrolysis of nitrocefin, absorbance 480 nm, 0.01% Triton. Potency, µM (doses to about 114 µM), for inactives: at the top dose activity change, negative = inhibition, usual class: inhibitors. 0.041% of 370,000 active;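 also: potency is read from the fitted curve at half-maximal effect; 0% = no-compound wells and -100% = no-enzyme wells; nearly all actives have a fitted effect of over 25% in size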
# Target sequence (P00811 whole entry, looked up): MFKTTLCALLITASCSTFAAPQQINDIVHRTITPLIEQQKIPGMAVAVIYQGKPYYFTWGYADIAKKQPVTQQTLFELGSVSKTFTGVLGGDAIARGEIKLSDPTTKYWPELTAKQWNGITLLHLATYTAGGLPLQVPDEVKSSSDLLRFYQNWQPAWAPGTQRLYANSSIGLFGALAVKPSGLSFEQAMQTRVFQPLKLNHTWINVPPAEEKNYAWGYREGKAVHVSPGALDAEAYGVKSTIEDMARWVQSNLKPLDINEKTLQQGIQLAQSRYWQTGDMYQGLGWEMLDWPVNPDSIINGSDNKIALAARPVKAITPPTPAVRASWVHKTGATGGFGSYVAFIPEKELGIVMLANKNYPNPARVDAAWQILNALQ
#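 20 mM phosphate pH 7.0 + 0.01% (detergent screen) or 0.0001% Triton X-100; 5.3 nM AmpC reagent; cpd preinc 15 min RT; nitrocefin (800 uM stock) to start; A480 q20 s × 4 min; Activity was normalised to no-enzyme and no-compound control wells.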
# HCMV antiviral – qHTS Assay for inhibitors of the human cytomegalovirus (HCMV); activity change, negative = inhibition, % at 57.5 µM; AID 1259415, 2018; HFF cells, HCMV-luciferase reporter, 72 h; active compounds read low; 4.5% of 410,000 active; in the data active = activity change below about -60%; inconclusive = no clear call, values can overlap the other calls; inactive = above about -39%
#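 Luciferase read-out from HCMV-luciferase-infected HFFs (MOI 1 PFU/cell) 72 h post infection at 37C; compounds added after 16 h cell attachment; activity normalized between buffer-only basal and Salinomycin (10uM) inhibitor controls.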
# AmpC inh no detg – qHTS Inhibitors of AmpC Beta-Lactamase (assay without detergent); P00811; AmpC nitrocefin hydrolysis, absorbance 480 nm, 0.0001% Triton; Potency, µM (top dose mostly 57.1 µM), without a hit: at the highest dose activity change, negative = inhibition, hits mostly inhibitors; 0.52% of 330,000 active;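 also: potency is read from the fitted curve at half-maximal effect; plate controls were no compound for no effect and no enzyme for full effect; nearly all actives have a fitted effect of over 20% in size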
#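 20 mM phosphate pH 7.0 + 0.01% (detergent screen) or 0.0001% Triton X-100; 5.3 nM AmpC reagent; cpd preinc 15 min RT; nitrocefin (800 uM stock) to start; A480 q20 s × 4 min; Activity was normalised to no-enzyme and no-compound control wells.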
# FMDV inh – High Throughput Screening for Foot and Mouth Disease Virus Antivirals | 1.2% of 410,000 active | Potency, µM (series often up to 57.9 µM), inactives show at the top dose activity change, negative = inhibition, most hits filed as inhibitors | AID 1159524, 2015 | FMDV antiviral cell-based qHTS; calls by dose curve; tested in HEK293T cells; also: read-out not given here; potency is read from the fitted curve at half-maximal effect; nearly all actives have a fitted effect of over 45% in size
# * marks the source's active call; other numbers are inactive results; ? = inconclusive; . = no result shown; + = active, no number; [ ] = another dose, or the depositor's remark. Unless noted, calls follow the shape of the dose curve; as a rule, active = well fitted curve in the direction sought with a large enough effect; inconclusive = small, poorly fitted or top-dose-only effect, or another doubt; inactive = no such curve, though single readings can be large; an effect the other way counts as inactive or inconclusive. Unless noted, % is scaled to controls: 0 for no effect and ±100 for the full control effect.
SMILES,HCV inhibitor,AmpC detergent,HCMV antiviral,AmpC inh no detg,FMDV inh
Cn1cc(CN2CCCC(C(=O)c3ccc(-c4ccccc4)cc3)C2)cn1 (centres undefined),14.1µM*,1.6%,-18.4,137.6%,7.6%
CC(=O)Nc1ccc(Br)c2ccccc12,2.1%,3.2%,-25.3,-6.5%[2.29 µM],-18.2%
CCCc1nc2oc3c(Cl)ncnc3c2c2c1CCCC2,-20.9%,-9.5%,10.7,2.1%,14.1µM*
NS(=O)(=O)c1ccc(CCNc2nc3c(-c4cccc(F)c4)nnn3c3ccc(Cl)cc23)cc1,.,9.7%,-101.6*,.,8.8%
Cc1cccc(NC(=O)N2CCC(CN3CCCCCC3)CC2)c1C,.,-6.5%,?,.,-5.7%
CCOC(=O)c1c(C)[nH]c(C)c1C(=O)COC(=O)c1ccccc1O,-7.0%,1.0%,-1.8,-5.3%,-20.2%
COc1ccccc1NC(=O)c1cc2n(n1)C(C(F)(F)F)CC(c1ccc3c(c1)OCO3)N2 (centres undefined),?,?,-25.3,-25.2%,0.0%
Cc1cc(C(=O)CSc2nnnn2-c2ccccc2)c(C)n1-c1ccc2c(c1)OCO2,?,3.9%,-2.8,-41.9%,-26.1%
CCc1ccc(Nc2cc(C(=O)NCCCN3CCOCC3)c3ccccc3n2)cc1,?,-8.3%,?,190.2%,-23.9%
CCOC(=O)c1cc(-c2ccccc2)n(CCC(=O)Nc2cc(C)cc(C)c2)c1C,.,12.4%,115.5,.,-22.9%
COc1ccc(Cl)cc1NC(=O)CSC1=Nc2ccccc2C2=NC(CCC(=O)NCc3ccco3)C(=O)N12 (centres undefined),.,-5.2%,-5.5,.,-19.0%
COc1ccc(-c2noc(CCCC(=O)NC3CCCC3)n2)cc1,12.6µM*,-7.7%,-80.4*,11.6%,?
O=C(/C=C/c1cccs1)c1ccc(NC(=O)c2cccc(Br)c2)cc1,6.31µM*,7.7%,38.7,?,1.4%
COc1ccccc1Cn1c(C(C)C)nc2ccccc21,-8.9%,-8.8%,1.2,42.1%,-18.3%
O=C(Nc1ccc(Cl)c(S(=O)(=O)N2CCOCC2)c1)c1ccc2c(c1)OCO2,10µM*,.,?,-26.1%,31.6µM*
COc1cc(C2c3cc4c(cc3OC(NNC(N)=S)C2C)OCO4)cc(OC)c1OC (centres undefined),-12.2%,.,-80.5*,.,-18.5%
CCN(C(=O)CN(C)Cc1c(F)cccc1Cl)c1c(N)n(Cc2ccccc2)c(=O)[nH]c1=O,30.4%,0.7%,-65.1*,-11.9%,-7.2%
Cc1ccc(C(OC(=O)c2ccco2)C(=O)NC2CCCC2)cc1 (centres undefined),-8.9%,?,-14.4,0.6%,2.7%
C=CCNC(=O)Nc1ccc(F)c(Cl)c1,-5.0%,-0.4%,-94.3*,-14.7%,20.3%
Cn1c(NCC(O)CO)nc2c1c(=O)n(Cc1ccc(Cl)c(Cl)c1)c(=O)n2C (centres undefined),0.9%,?,-31.0,95.7%,?
O=C(Nc1cc(C(F)(F)F)ccc1Cl)c1cc(S(=O)(=O)NCc2ccccc2)ccc1F,.,-2.1%,-16.3,.,6.5%
COc1ccc(OC)c2nc3c(cc12)CCC3,?,1.5%,48.5,3.0%,-6.6%
C#Cc1ccc(-n2nc3ccccc3c2OC)cc1,.,.,24.6,.,.
COc1cc(NC(=O)c2ccc(-c3nc(CSc4ccccc4)c(C)o3)cc2)cc(OC)c1,.,-1.6%,?,.,-3.1%
CCOC(=O)Nc1ccc2c(c1)Cc1cc([N+](=O)[O-])ccc1-2,?,.,-90.0*,.,44.6%
SMILES,HCV inhibitor,AmpC detergent,HCMV antiviral,AmpC inh no detg,FMDV inh
Cc1[nH]c2ccccc2c1C(=O)COC(=O)c1ccccc1O,11.2µM*,.,10.2,-24.3%,4.6%
CCCNC(=O)N1CC(=O)N2[C@@H](CO)[C@H](c3ccc(Br)cc3)[C@@H]2C1,.,.,-5.2,.,.
COc1ccc(-c2ncncc2-c2ccc(Cl)cc2)c(O)c1,-15.4%,-7.0%,0.0,-11.2%,-20.8%
COC(=O)c1c(C)oc2ccc(N(C(=O)Oc3ccccc3)S(=O)(=O)c3ccc(Cl)c([N+](=O)[O-])c3)cc12,?,4.3%,.,-38.5%,-25.5%
CCOc1cccc(C2c3c(oc4cc(C)c(C)cc4c3=O)C(=O)N2c2nc(C)c(C)s2)c1 (centres undefined),.,13.3%,4.8,.,8.3%
CC(=O)Nc1nonc1-c1nc2ccccc2n1CC1CC1,?,-6.2%,-67.1*,-21.6%,-20.0%
COC(=O)c1c(NC(=O)CCC(=O)O)sc2c1CCCCC2,1.1%,-0.4%,?,-9.9%,0.0%
COc1ccc(OC)c(CNC(=O)Nc2cn(CC(C)C)c(=O)c3ccccc23)c1,.,20.7%,-5.4,.,-7.6%
Cc1cccc(NS(=O)(=O)c2c(C(=O)N3CCCC3)c(C)n(C)c2C)c1,24.0%,-14.8%,+,20.4%,28.8%
COc1cccc(NC(=O)C2CCCN(c3nnc(-n4c(C)ccc4C)s3)C2)c1 (centres undefined),.,22.5%,8.0,.,0.0%
O=C(CCCN1C(=O)/C(=C/c2ccccc2Cl)SC1=S)NNC(=O)c1ccccc1Cl,12.0%,-16.5%,-87.8*,-32.8%,?
CC1=Nc2cc(C(=O)NCCc3ccc(Cl)cc3)ccc2Sc2c(C)ccc(C)c21,.,9.4%,-87.7*,.,-27.5%
O=Cc1cccn1-c1ccc2ccccc2c1,0.3%,0.1%,?,2.6%[2.29 µM],46.7%
CC(C)SCC(=O)Nc1ncc2c(n1)-c1ccccc1CC2,?,-10.3%,-63.8*,-14.1%,7.8%
COc1cc(/C=N\NC(=O)c2ccc(-c3ccccc3)cc2)cc(Br)c1O,?,-5.6%,-68.4*,-34.1%,-6.2%
Cc1c(CN2CCC(n3nccc3NC(=O)C3CC3)CC2)[nH]c2ccccc12,7.7%,-6.3%,14.2,0.1%,-19.0%
COc1ccc2c(c1)c(/C=N/Nc1nc3ccccc3[nH]1)c(C)n2C,?,-4.4%,-100.6*,-14.2%,?
Cc1cc(NC(=O)CCC(=O)NNC(=O)c2ccc(C(C)(C)C)cc2)no1,-6.7%,-2.8%,-74.8*,-16.5%,24.4%
Cc1cccc(CNC(=O)c2ccc3nc(-c4ccccc4)c(-c4ccccc4)nc3c2)c1,.,-8.5%,1.6,.,-18.7%
CCOC(=O)c1ccc2nc(Nc3nc4ccc(F)cc4s3)sc2c1,10.9%,-2.9%,-91.0*,-15.7%,?
O=C(Nc1ccc(Cl)c(S(=O)(=O)N2CCOCC2)c1)c1ccc2c(c1)OCCO2,10µM*,?,-62.3*,-32.1%,-23.1%
